Sampled rows, rich in hits. Any-hit rate of the full collection: about 11%.
RORgamma inh: inhibitors of mouse ROR gamma transcriptional activity; P51450; AID 2551; Potency, µM (series often up to 53.6 µM), actives largely listed as inhibitors; Drosophila S2 Gal4-RORgamma UAS-luciferase reporter, 20 h; actives 5.4% (n = 310,000); note: nearly all actives have a fitted effect of over 60% in size
Target sequence (P51450 whole entry, looked up, the tested form may be a part): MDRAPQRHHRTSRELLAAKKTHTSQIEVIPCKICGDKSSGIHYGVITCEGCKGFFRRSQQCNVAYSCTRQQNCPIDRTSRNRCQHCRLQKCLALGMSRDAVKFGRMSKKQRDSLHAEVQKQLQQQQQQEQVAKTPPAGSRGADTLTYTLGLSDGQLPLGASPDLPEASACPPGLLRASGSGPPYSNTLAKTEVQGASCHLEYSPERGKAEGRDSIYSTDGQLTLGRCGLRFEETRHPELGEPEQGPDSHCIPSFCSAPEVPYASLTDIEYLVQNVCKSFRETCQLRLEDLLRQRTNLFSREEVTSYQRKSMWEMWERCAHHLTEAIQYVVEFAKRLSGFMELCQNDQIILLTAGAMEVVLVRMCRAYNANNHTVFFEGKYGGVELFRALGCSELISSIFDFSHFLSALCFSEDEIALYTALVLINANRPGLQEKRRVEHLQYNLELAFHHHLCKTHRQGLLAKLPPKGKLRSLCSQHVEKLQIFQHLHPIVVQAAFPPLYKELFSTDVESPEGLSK
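Read-out: Photinus luciferase luminescence; inhibitors lower reporter signal. Insect Schneider cells with Gal4-ROR gamma fusion under metallothionein promoter, UAS reporter; 700 uM final copper sulfate induction, 20 hr, ambient temperature.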
MCF10A rereplic: inducers of DNA re-replication in MCF 10A breast cells. Potency, µM (series often up to 46.1 µM), actives largely listed as activators. actives 2.9% (n = 350,000). MCF 10A DNA re-replication, Hoechst nuclear intensity, 48 h; note: nearly all actives have a fitted effect of over 50% in size
IL1B secr inh: blocks inflammasome-driven IL-1 beta release. THP-1 LPS/ATP IL-1B secretion, AlphaLISA, 16 h; hits give low values. activity change, % at 57.5 µM. actives 4.7% (n = 360,000). AID 743279; in the data active = activity change below about -50%; inconclusive = mostly about -30% to -49%
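THP-1 cells pretreated 1 hr with compounds (up to 57.5 uM final), then stimulated with LPS (250 ng/mL final) plus ATP (1.25 mM final); secreted IL-1B measured by AlphaLISA after 16 hr, decreased signal indicating inhibition.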
Gal4-VP16 FLuc: Gal4-VP16 reporter inhibition counter-screen | Drosophila S2 Gal4-VP16 UAS-luciferase, luminescence, 20 h | Potency, µM (highest dose often 53.6 µM), hits mostly inhibitors | actives 3.5% (n = 310,000);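 note: Gal4-VP16 expression switched on by copper sulfate through the metallothionein promoter; nearly all actives have a fitted effect of over 50% in size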
SW480 rerep: induces DNA re-replication in SW480 colon adenocarcinoma cells; SW480 DNA re-replication, Hoechst DNA content imaging, 48 h; Potency, µM (highest dose often 46.1 µM), hits mostly activators; actives 1.8% (n = 340,000); note: nearly all actives have a fitted effect of over 55% in size
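Treated cells incubate 48 hr (37 C, 5% CO2), are stained 40 min with Hoechst, and nuclear fluorescence is enumerated; a rise in nuclei with high DNA signal marks re-replication.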
Large screens that a line does not name were inactive. Unless noted, calls come from the whole dose curve; as a rule, active = well fitted curve in the direction sought with a large enough effect; inconclusive = small, poorly fitted or top-dose-only effect, or another doubt; inactive = no such curve, though single readings can be large; an effect the other way counts as inactive or inconclusive.

CCC(C)(CN(C)C)OC(=O)c1ccccc1 (centres undefined)	none (no result: RORgamma inh, Gal4-VP16 FLuc)
COc1cc2c(cc1OC)C1O[C@](c3ccsc3)(C2)OC2=C1C(=O)OC1(CCCCC1)C2	Gal4-VP16 FLuc inconclusive (no result: MCF10A rereplic, IL1B secr inh, SW480 rerep)
CCNC(=O)C1(C)CCN(C(=O)c2ccc(OC)c(OC)c2)C1 (centres undefined)	none (no result: RORgamma inh, MCF10A rereplic, Gal4-VP16 FLuc, SW480 rerep)
Cc1cc(-c2csc(N)n2)c(C)n1Cc1ccco1	SW480 rerep inconclusive
Cc1ccccc1NS(=O)(=O)c1cc(C(=O)Nc2cccc(N(C)S(C)(=O)=O)c2)ccc1C	RORgamma inh inconclusive, MCF10A rereplic 15µM
COc1ccc(C2CC(c3cccs3)=NN2C(=O)CN2CCCCC2)cc1 (centres undefined)	IL1B secr inh -65.0
O=C(Cn1cnc2c(NC(=O)OCc3ccccc3)ncnc21)NCc1ccccn1	none (no result: RORgamma inh, Gal4-VP16 FLuc)
Cc1oc(C(C)(C)C)cc1-c1cc(NC(=O)c2ccc([N+](=O)[O-])cc2)n[nH]1	RORgamma inh inconclusive, MCF10A rereplic inconclusive, IL1B secr inh -63
CCN(CC)c1ccc(N=Cc2ccccc2[N+](=O)[O-])cc1	MCF10A rereplic inconclusive, SW480 rerep 2.6µM
COC(=O)CNC(=O)C1(CC(C)C)C=CCN1C(C)=O (centres undefined)	none (no result: MCF10A rereplic, IL1B secr inh, SW480 rerep)
Cc1cc(NC(=O)c2ccc3[nH]c(C)c(C)c3c2)ccn1	IL1B secr inh -58
Fc1ccc(CNC(=S)Nc2ccc(Cl)cc2)cc1	RORgamma inh 7.1µM, MCF10A rereplic inconclusive, Gal4-VP16 FLuc 16µM
CCCC[C@@H]1CNC(=S)N1CCC12CC3CC(CC(C3)C1)C2	RORgamma inh 0.562µM, MCF10A rereplic 16.4µM, Gal4-VP16 FLuc 3.16µM
COCc1n[nH]c(=S)n1-c1cccc2ccccc12	RORgamma inh inconclusive
CCCCn1c(=NC(=O)c2ccco2)c(C(=O)OCC)cc2c(=O)n3cccc(C)c3nc21	MCF10A rereplic 6.51µM, SW480 rerep 18.4µM
O=C(CSC1=NS(=O)(=O)c2ccccc21)Nc1ccccc1	RORgamma inh inconclusive, MCF10A rereplic inconclusive, Gal4-VP16 FLuc 20µM
O=C1N(c2ccccc2C(F)(F)F)O[C@]1(c1ccccc1)C1CCCC1	MCF10A rereplic 18.4µM, SW480 rerep inconclusive (no result: RORgamma inh, Gal4-VP16 FLuc)
COc1ccccc1/C=C/CN1CCCC(CO)(CCc2ccccc2)C1 (centres undefined)	IL1B secr inh -94
O=S(=O)(c1ccc2c(c1)OCCO2)N1CCC(c2nc3ccccc3[nH]2)CC1	none
CC(C)[C@H](N)C(=O)N[C@H]1CCC2C3CC=C4C[C@@H](O)CC[C@]4(C)C3CC[C@@]21C (some centres undefined)	IL1B secr inh -106 (no result: RORgamma inh, MCF10A rereplic, Gal4-VP16 FLuc, SW480 rerep)
O=C1NN=C(c2ccccc2)CC1c1ccc(Cl)cc1Cl (centres undefined)	MCF10A rereplic inconclusive, IL1B secr inh inconclusive, SW480 rerep 18µM
Cc1cccc(OCC(=O)NCCNC(=O)c2ccco2)c1	none
c1ccc(C2C3=C(Nc4ncnn42)c2ccccc2CCC3)cc1 (centres undefined)	RORgamma inh 10µM, MCF10A rereplic inconclusive, Gal4-VP16 FLuc inconclusive
COc1cc(C(=O)N/N=C/c2cn(Cc3ccccc3)c3ccccc23)ccc1O	RORgamma inh 13µM, Gal4-VP16 FLuc inconclusive
CC1CC(C)(C)CC2(C1)NC(=O)N(CC(=O)Nc1ccc(N3CCCCC3)cc1)C2=O (centres undefined)	none
O=C(O)c1ccc(N/N=C/c2ccc3nccnc3c2)cc1	RORgamma inh 0.1µM, Gal4-VP16 FLuc 0.32µM, SW480 rerep inconclusive
COc1ccc(-n2c(C)cc(C(=O)NC3CCCCC3)c2C)cc1	none (no result: IL1B secr inh)
Cc1cccc(C)c1NC(=O)C(c1ccc(C(F)(F)F)cc1)n1c(=O)c(-c2ccccc2)nc2ccccc21 (centres undefined)	none (no result: RORgamma inh, MCF10A rereplic, Gal4-VP16 FLuc, SW480 rerep)
CC(=O)NCCC(=O)N(Cc1ccccc1)c1nc2c(C)cccc2s1	IL1B secr inh inconclusive
COc1ccc(C(=O)NC(=S)N2CCC(C)CC2)cc1	RORgamma inh 1.41µM, Gal4-VP16 FLuc 3.98µM

Screening results: PubChem, National Center for Advancing Translational Sciences (NCATS)
